Test results: PubChem BioAssay (NCI)
This is part of a sample that, as a whole, favours compounds with a hit. Of some 83,000 tested, about 20% had one in any assay.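 Results are percent growth after 48 hours of single-concentration exposure. 100 means growth as in untreated cells, lower positive values show inhibition; negative values down to -100 show cell death.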 Unmarked numbers belong to inactive results. Active and inactive are the calls of the source. Rule for the calls: active = growth percent below 10; inactive = the rest.

system: SK-MEL-28 melanoma; assay: NCI-60 one-dose screen, 48 h (100 = growth as untreated, 0 = no growth, -100 = all killed); details: 10 µM unless noted

Row | SMILES | growth
1 | O=[N+]([O-])c1cccc(N=NNc2cccc([N+](=O)[O-])c2)c1 | 99.5%
2 | Cc1ccc(N)c(O)c1 | 103%
3 | CCN(CC)c1ccc2cc(NC(=O)OCCNC(=O)CCNC(=O)[C@H](CC(C)C)NC(=O)C(C)(C)NC(=O)C(C)(C)NC(=O)[C@H](CC(C)C)NC(=O)CCNC(=O)C(C)(C)NC(=O)[C@H](CC(C)C)NC(=O)CCNC(=O)[C@@](C)(CC)NC(=O)[C@H](C)NC(=O)CCNC(=O)C(C)(C)NC(=O)[C@H](C)NC(=O)[C@@H]3CCCN3C(=O)[C@@](C)(CC)NC(=O)[C@H](Cc3ccccc3)NC(=O)C3CCCN3C(=O)C(C)(C)NC(=O)C3CCCN3C(=O)C(C)(C)NC(C)=O)c(=O)oc2c1 (some centres undefined) | -84.1% (active)
4 | COC(=O)[C@]12CCC(C)(C)C[C@H]1C1=CC[C@@H]3[C@@]4(C)C/C(=C/c5cccnc5)C(=O)C(C)(C)[C@@H]4CC[C@@]3(C)[C@]1(C)CC2 | -69.5% [100 µM] (active)
5 | CC(C)[C@H]1COC(=O)N1[C@@H]1C(=O)N([C@@H](CCC(=O)N2CCN(C3CCCC3)CC2)C(=O)N[C@@H]2CCCc3ccccc32)[C@@H]1/C=C/c1cccc(Cl)c1 | 71.7%
6 | CCN=Cc1c(O)c(O)c(C(C)C)c2cc(C)c(-c3c(C)cc4c(C(C)C)c(O)c(O)c(C=NCC)c4c3O)c(O)c12 | 74.9%
7 | O=c1cc(-c2ccccc2)oc2c(O)c(O)ccc12 | 81%
8 | COc1ccc(C2NC(=O)C(C#N)c3c2sc2c(F)cccc32)cc1 (centres undefined) | 52.6%
9 | COc1cc(-c2nc(SCCC(C)C)nc(Nc3ccccc3)c2C#N)cc(OC)c1OC | 103%
10 | O=C(N/N=C\c1cc(Cl)ccc1O)N/N=C/c1cc(Cl)ccc1O | 80.4%
11 | Cc1ccc(S(=O)(=O)Oc2ccc([N+](=O)[O-])cc2[N+](=O)[O-])cc1 | 113%
12 | COCCCNc1nc(NC(=O)c2cc(OC)cc(OC)c2)cc(-c2cccnc2)n1 | 105%
13 | CC1(C)CC[C@]2(C(=O)O)CC[C@]3(C)C(=CC[C@@H]4[C@@]5(C)C/C(=C/c6ccco6)C(=O)C(C)(C)[C@@H]5CC[C@]43C)[C@@H]2C1 | -79.5% [100 µM] (active)
14 | O=C(N=c1n(-c2ccccc2)nc2n1CCN2C1=NCCN1)c1ccc(Cl)cc1 | 81.3%
